# Results as given in PubChem BioAssay.
# Test system: not listed separately
# Assay: JC-1 mitochondrial potential readout, lung cancer cells – cell-based, A549, JC-1 fluorescence, basal, 24 h, 100 nL, profiling panel (AID 1138);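 also: A549 lung adenocarcinoma cells under basal conditions with no added stimulus; test concentration not given here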
# Conditions: higher = more signal
row,Structure (SMILES),z-score
1,COc1ccc(COC(=O)NN=C2C[C@@H](O)[C@@H](O)[C@@H]3[C@@H]4C(=O)N(Cc5ccc6c(c5)OCO6)C(=O)[C@@H]4CC[C@@H]23)cc1,0.982
2,CCOC(=O)C[C@H]1[C@H](OC(=O)c2ccc(C(=O)c3ccccc3)cc2)[C@@H](NC(=O)c2ccc(-c3ccccc3)cc2)c2cc(OCCCO)ccc2N1C(=O)c1ccc2ccccc2n1,0.421
3,C[C@@H]1CC[C@H]2C(=O)O[C@H](COc3ccc(C(C)(C)C)cc3)CN2[C@H]1c1ccc(Br)cc1,1.87
4,CC(C)CON=C1C[C@@H](O)[C@@H](O)[C@@H]2[C@@H]3C(=O)N([C@@H](C)c4ccccc4)C(=O)[C@@H]3CC[C@H]12,1.24
5,O=C1CCCC=C1C(O)CCOCc1ccccc1 (centres undefined),-0.758
6,CCc1cccc(NC(=O)O[C@H]2[C@H](OC(=O)Nc3ccc4c(c3)OCO4)[C@@H](OC(=O)Nc3ccc4c(c3)OCO4)[C@@H](OC)O[C@@H]2CO)c1,-0.321
7,O=C1[C@H]2[C@H]3[C@H](O)[C@H](O)CC(=NO[C@@H]4O[C@H](CO)[C@@H](O)[C@H](O)[C@H]4O)[C@@H]3CC[C@H]2C(=O)N1Cc1ccc2c(c1)OCO2,-0.789
8,COC(=O)[C@H](C)NC(=O)[C@@H](C)CO,-1.08
9,CC1CC/C=C\[C@H]2OC34C=CCN(Cn5nnc6ccccc65)C(=O)[C@H]3N(CCO)C(=O)[C@@H]4C2C(=O)O1 (some centres undefined),-0.547
10,O=C1CCCC2OC12C(O)CCc1ccccc1 (centres undefined),0.112
11,CO[C@@H]1COC(=O)[C@H](C)NC(=O)[C@@H](C)COC(=O)CCC[C@H]1C,-0.816
12,CCN1C(=O)[C@H]2[C@H]3[C@H](O)[C@H](O)CC(=NOC[C@@H](C)[C@H](OCc4ccccc4)C(C)C)[C@@H]3CC[C@H]2C1=O,-0.925
13,O=C1[C@H]2[C@H]3[C@H](O)[C@H](O)CC(=NOCc4ccccc4)[C@@H]3CC[C@H]2C(=O)N1C1CCCCC1,-0.134

# Test system: Lefty1
# Assay: Lefty1 protein binding to printed compounds – biochemical, small-molecule microarray, 635/667 nm fluorescence, primary screen (AID 1139)
# Conditions: fluorescence 635/667, higher = more signal
row,Structure (SMILES),composite z-score
1,CCOC(=O)CCN1C(=O)[C@H]2[C@H]3[C@H](O)[C@H](O)CC(=NOC[C@@H](O)COCc4ccco4)[C@@H]3CC[C@H]2C1=O,-0.219
2,COc1ccc([Si](C)(C)[C@H]2[C@H](CC(=O)N3CCC[C@H]3CO)O[C@@]3(C(=O)N(Cc4cccc(N5C(=O)COc6ccccc65)c4)c4ccccc43)[C@@H]2C)cc1,0.994
3,CC(=O)OC[C@H]1O[C@H](CCON=C(C)CCC(=O)OC[C@H]2O[C@H](C#Cc3ccccc3)C=C[C@@H]2Oc2ccc(C)cc2)C=C[C@@H]1OC(C)=O,0.802
4,CCOC(=O)[C@H](CC(C)C)NC(=O)CCC1CC(OC(=O)NCc2cccc3ccccc23)CC2(CCCC(COC(=O)NCCN3CCOCC3)O2)O1 (some centres undefined),0.551
5,CN1C(=O)C2C=CC(C(O)C(c3ccccc3)c3ccccc3)N(NC(=O)OC(C)(C)C)C2C1=O (centres undefined),0.895
6,Cc1cc2c(c(=O)o1)[C@H](O)[C@H]1O[C@H]1C2=O,-0.32
7,O=C(NN=C1C[C@@H](O)[C@@H](O)[C@@H]2[C@@H]3C(=O)N(c4cccc(Oc5ccccc5)c4)C(=O)[C@@H]3CC[C@@H]12)OCc1ccccc1,0.211
8,COC(=O)C1=CCC(c2cccc(Cl)c2)O1 (centres undefined),-0.319
9,NC(=O)NCC#Cc1ccc2c(c1)[C@]1(C(=O)N2)[C@H](c2ccc(O)cc2)N2[C@H](c3ccccc3)[C@H](c3ccccc3)OC(=O)[C@H]2[C@@H]1C(=O)N1CCCCCCC1,1.02
10,CC(C)[C@@H](OCc1ccccc1)[C@H](C)C=NOC[C@@H](C)[C@H](OCc1ccccc1)C(C)C,0.595
11,COc1ccc(O[C@H]2C=C[C@@H](c3ccccc3)O[C@@H]2COC(=O)N2CCCCC2)cc1,0.225
12,CO[C@@H]1COC(=O)CC=C[C@@H](C)[C@H](OC)COC(=O)[C@H](COCc2ccccc2)NC(=O)CC=C[C@H]1C,1.12
13,CO[C@@H]1COC(=O)[C@@H]2CCCN2C(=O)[C@@H](C)COC(=O)[C@H](COCc2ccccc2)NC(=O)CC=C[C@H]1C,0.698
14,CC(=O)OC[C@H]1O[C@H](CCON=C(C)CCN2CCc3nc(-c4ccccc4)c(-c4ccccc4)cc3C2)C=C[C@@H]1OC(C)=O,0.172
15,CCCC[C@@H](O)C1=C(C)C[C@H]2C(=O)N(Cc3ccccc3)C(=O)[C@H]2[C@H]1CO,0.492
16,O=C1[C@H]2[C@H]3[C@H](O)[C@H](O)CC(=NO[C@@H]4O[C@H](CO)[C@@H](O)[C@H](O)[C@H]4O)[C@H]3CC[C@H]2C(=O)N1C1CCCCC1,0.625
17,COC(=O)C1=C(C)[C@@H](O)[C@@H](C)[C@H](c2c(OC)c(OC)c(C)c(OC)c2OC)O1,0.475
18,COc1ccc(-c2ccc3c(n2)CCCN3CC(O)CN2CCCc3nc(C)c(C)cc32)cc1 (centres undefined),1.05

row,Structure (SMILES),composite z-score
1,CC(C)(C)OC(=O)CC[C@]1(C(=O)NCc2ccccc2)N=C(c2ccc(OCCCO)cc2)O[C@H]1c1ccccc1,-0.326
2,CC(=O)OC[C@H]1O[C@H](C#CCCCc2ccccc2)C=C[C@@H]1OC(C)=O,0.696
3,CS(=O)(=O)CCOC(=O)C1=CC(CCCO)=CC(c2cccs2)N(Cc2cccc(OC(F)(F)F)c2)C=C1C(=O)OCCS(C)(=O)=O (centres undefined),0.578
4,NCCCCCNC(=O)[C@@H]1C[C@@H]2C(=O)N3CCC[C@H]3C(=O)N2[C@@H]1c1cccc(OCCO)c1,0.437
5,CC(C)=C1C(=O)C(c2ccccc2)=C2CN3C(=O)N(CCc4ccccc4)C(=O)[C@]3(Cc3ccc(F)cc3)[C@H]21,-1.2
6,COc1ccc(COC(=O)NN=C2C[C@@H](O)[C@@H](O)[C@@H]3[C@@H]4C(=O)N(Cc5ccc6c(c5)OCO6)C(=O)[C@@H]4CC[C@@H]23)cc1,-0.86
7,CCOC(=O)C[C@H]1[C@H](OC(=O)c2ccc(C(=O)c3ccccc3)cc2)[C@@H](NC(=O)c2ccc(-c3ccccc3)cc2)c2cc(OCCCO)ccc2N1C(=O)c1ccc2ccccc2n1,1.07
8,C[C@@H]1CC[C@H]2C(=O)O[C@H](COc3ccc(C(C)(C)C)cc3)CN2[C@H]1c1ccc(Br)cc1,0.0924
9,CC(C)CON=C1C[C@@H](O)[C@@H](O)[C@@H]2[C@@H]3C(=O)N([C@@H](C)c4ccccc4)C(=O)[C@@H]3CC[C@H]12,1.4
10,O=C1CCCC=C1C(O)CCOCc1ccccc1 (centres undefined),0.484
11,CCc1cccc(NC(=O)O[C@H]2[C@H](OC(=O)Nc3ccc4c(c3)OCO4)[C@@H](OC(=O)Nc3ccc4c(c3)OCO4)[C@@H](OC)O[C@@H]2CO)c1,1.36
12,O=C1[C@H]2[C@H]3[C@H](O)[C@H](O)CC(=NO[C@@H]4O[C@H](CO)[C@@H](O)[C@H](O)[C@H]4O)[C@@H]3CC[C@H]2C(=O)N1Cc1ccc2c(c1)OCO2,0.716
13,COC(=O)[C@H](C)NC(=O)[C@@H](C)CO,0.602
14,CC1CC/C=C\[C@H]2OC34C=CCN(Cn5nnc6ccccc65)C(=O)[C@H]3N(CCO)C(=O)[C@@H]4C2C(=O)O1 (some centres undefined),-0.428
15,O=C1CCCC2OC12C(O)CCc1ccccc1 (centres undefined),0.279
16,CO[C@@H]1COC(=O)[C@H](C)NC(=O)[C@@H](C)COC(=O)CCC[C@H]1C,0.784
17,CCN1C(=O)[C@H]2[C@H]3[C@H](O)[C@H](O)CC(=NOC[C@@H](C)[C@H](OCc4ccccc4)C(C)C)[C@@H]3CC[C@H]2C1=O,0.192
18,O=C1[C@H]2[C@H]3[C@H](O)[C@H](O)CC(=NOCc4ccccc4)[C@@H]3CC[C@H]2C(=O)N1C1CCCCC1,0.348
